Results taken from the supplement of paper PMC10849652.
About 7,900 targets were measured; listed, in parts, are those with a hit and a random draw of the rest. About 0.6% of all pairs of compound and target were hits.

Key:
Assay in all cases: log2 fold change, soluble protein after heating vs DMSO (PISA); higher = thermal stabilisation; K562 cells, 10 uM, 30 min; active = over 0.2 and 3.5 SD of the protein, either way, in both replicates (recomputed)
erlotinib = compound: C#Cc1cccc(Nc2ncnc3cc(OCCOC)c(OCCOC)cc23)c1 [erlotinib]
Summary of the method: (§1)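 Thermal stability values are relative to control samples and come from duplicates. They are expressed as log2 fold changes. For measurement, K562 cells (2×10^6 cells/mL) received 10 μM compound for 30 min, and aliquots were heated for 3 min over 48°C-58°C, pooled, and extracted at 4°C in PBS with 0.5% NP-40. Soluble protein, the supernatant after 21,000xg for 90 min, was quantified by TMTpro 16plex LC-MS/MS with equalised channel sums.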

[1] = compound: C/C(=N\NC(=O)C1=CC(=CC=C1)S(=O)(=O)N2CCOCC2)/C3=C(C=CC(=C3)Cl)O
Summary of the method: as §1

[2] = compound: C1=CC(=C(C=C1Cl)C2=NC3=NC=CN=C3C(=N2)NC4=CC=NC=C4)F
Summary of the method: as §1

[3] = compound: C1=CC(=CC=C1C2=NC3=C(N2)C=C(C=C3)C(=O)N)OC4=CC=C(C=C4)Cl
Summary of the method: as §1

[4] = compound: C1=CC2=C(C=CC(=C2)/C=C\3/C(=O)NC(=NCC4=CC=CS4)S3)N=C1
Summary of the method: as §1

[5] = compound: C1=CC2=NC=CN=C2C=C1/C=C/3\C(=O)NC(=O)S3
Summary of the method: as §1

[6] = compound: C1=CC=C(C=C1)C2=NC(=C(N2)C3=CC=NC=C3)C4=CC(=C(C=C4)Cl)O
Summary of the method: as §1

[7] = compound: C1=CC=C2C(=C1)C3=NNC4=CC=CC(=C43)C2=O
Summary of the method: as §1

[8] = compound: C1CCN(C1)C(=O)NC2=CC=CC(=C2)NC3=NC=C(C(=N3)NCCC4=CN=CN4)Br
Summary of the method: as §1

[9] = compound: C1CN(CCC1(CC2=CC=C(C=C2)Cl)N)C3=NC=NC4=C3C=CN4
Summary of the method: as §1

IRAK-1-4 Inhibitor I = compound: C1COCCN1CCN2C3=CC=CC=C3N=C2NC(=O)C4=CC(=CC=C4)[N+](=O)[O-] [IRAK-1-4 Inhibitor I]
Summary of the method: as §1

ibrutinib = compound: C=CC(=O)N1CCC[C@@H](n2nc(-c3ccc(Oc4ccccc4)cc3)c3c(N)ncnc32)C1 [ibrutinib]
Summary of the method: as §1

[10] = compound: CC(=O)c1cnc2ccc(-c3cc(Cl)c(O)c(Cl)c3)nc2c1N[C@H]1CC[C@H](CN(C)C)CC1
Summary of the method: as §1

ralimetinib = compound: CC(C)(C)Cn1c(N)nc2ccc(-c3[nH]c(C(C)(C)C)nc3-c3ccc(F)cc3)nc21 [ralimetinib]
Summary of the method: as §1

[11] = compound: CC(C)(O)CC(=O)NCCn1ccc2ncnc(Nc3ccc(Oc4cccc(C(F)(F)F)c4)c(Cl)c3)c21
Summary of the method: as §1

[12] = compound: CC(C)C1=C2N=C(C=C(N2N=C1)NCC3=CC=CC=C3)NCCCCCCN
Summary of the method: as §1

[13] = compound: CC(C)C[C@@H](C=O)NC(=O)[C@H](CC(C)C)NC(=O)[C@H](CC(C)C)NC(=O)OCc1ccccc1
Summary of the method: as §1

pinometostat = compound: CC(C)N(C[C@H]1O[C@@H](n2cnc3c(N)ncnc32)[C@H](O)[C@@H]1O)[C@H]1C[C@@H](CCc2nc3cc(C(C)(C)C)ccc3[nH]2)C1 [pinometostat]
Summary of the method: as §1

[14] = compound: CC1=C(C(CC(=O)N1)C2=CC=C(C=C2)C(F)(F)F)C(=O)NC3=C(C=C4C(=C3)C=NN4)F
Summary of the method: as §1

[15] = compound: CC1=C(C2=C(C=C1)C(=O)C3=CC=CC=C3N2CCCN)C
Summary of the method: as §1

Measured: log2 fold change

GABPA (UniProt Q06546)
Chain of UniProt Q06546 (Q06546 whole entry, looked up): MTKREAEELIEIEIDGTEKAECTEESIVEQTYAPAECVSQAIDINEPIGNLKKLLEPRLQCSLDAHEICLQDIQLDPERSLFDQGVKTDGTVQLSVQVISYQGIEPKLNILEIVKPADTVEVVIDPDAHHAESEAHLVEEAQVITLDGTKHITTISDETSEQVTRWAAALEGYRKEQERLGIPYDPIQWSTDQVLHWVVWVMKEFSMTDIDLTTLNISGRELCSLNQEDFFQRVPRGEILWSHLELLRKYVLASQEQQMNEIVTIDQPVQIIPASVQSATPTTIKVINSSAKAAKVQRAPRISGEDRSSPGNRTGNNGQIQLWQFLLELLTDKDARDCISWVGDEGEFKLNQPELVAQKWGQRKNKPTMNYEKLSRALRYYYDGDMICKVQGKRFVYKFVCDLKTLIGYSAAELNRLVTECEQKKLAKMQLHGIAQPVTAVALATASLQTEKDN
inactive: erlotinib 0.07 | [1] 0.121 | [2] 0.014 | [3] -0.042 | [4] 0.083 | [5] -0.055 | [6] 0.049 | [7] 0.025 | [8] -0.028 | [9] 0.011 | IRAK-1-4 Inhibitor I -0.004 | ibrutinib -0.014 | [10] -0.054 | ralimetinib 0.001 | [11] -0.107 | [12] -0.243 | [13] -0.013 | pinometostat -0.007 | [14] -0.043 | [15] -0.175

GLRX3 (UniProt O76003)
Chain of UniProt O76003 (O76003 whole entry, looked up): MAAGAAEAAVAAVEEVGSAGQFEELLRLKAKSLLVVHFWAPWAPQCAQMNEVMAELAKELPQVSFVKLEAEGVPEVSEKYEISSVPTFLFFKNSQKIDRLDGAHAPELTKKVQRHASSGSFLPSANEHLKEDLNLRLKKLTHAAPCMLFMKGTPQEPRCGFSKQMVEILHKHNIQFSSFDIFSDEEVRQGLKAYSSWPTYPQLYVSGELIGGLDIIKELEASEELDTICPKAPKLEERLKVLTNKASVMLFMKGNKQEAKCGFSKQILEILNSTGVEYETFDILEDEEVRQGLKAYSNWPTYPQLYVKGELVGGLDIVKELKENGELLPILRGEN
inactive: erlotinib -0.031 | [1] 0.024 | [2] 0.052 | [3] -0.037 | [4] 0.011 | [5] 0.006 | [6] 0.031 | [7] -0.001 | [8] 0.003 | [9] -0.015 | IRAK-1-4 Inhibitor I -0.03 | ibrutinib -0.015 | [10] 0.02 | ralimetinib 0.002 | [11] -0.027 | [12] -0.024 | [13] -0.033 | pinometostat -0.033 | [14] -0.021 | [15] -0.025

H2AZ1 (UniProt P0C0S5)
Chain of UniProt P0C0S5 (P0C0S5 whole entry, looked up): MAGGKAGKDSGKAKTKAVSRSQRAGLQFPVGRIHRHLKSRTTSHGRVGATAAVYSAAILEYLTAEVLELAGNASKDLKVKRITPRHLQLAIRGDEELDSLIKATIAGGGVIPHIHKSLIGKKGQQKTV
inactive: erlotinib -0.025 | [1] -0.13 | [2] -0.554 | [3] -0.014 | [4] -0.087 | [5] 0.169 | [6] -0.189 | [7] 0.036 | [8] 0.07 | [9] 0.037 | IRAK-1-4 Inhibitor I -0.115 | ibrutinib 0.087 | [10] -0.125 | ralimetinib 0.247 | [11] 0.031 | [12] -0.022 | [13] 0.244 | pinometostat 0.268 | [14] 0.022
active: [15] 1.74

FNTA (UniProt P49354)
inactive: erlotinib 0.245 | [1] -0.033 | [2] 0.116 | [3] -0.017 | [4] 0.075 | [5] -0.009 | [6] 0.051 | [7] -0.034 | [8] 0.065 | [9] 0.106 | IRAK-1-4 Inhibitor I 0.052 | ibrutinib 0.107 | [10] 0.081 | ralimetinib -0.05 | [11] -0.023 | [12] 0.016 | [13] -0.031 | pinometostat -0.018 | [14] -0.023 | [15] -0.074

IDI1 isoform 2 (UniProt Q13907)
Chain of UniProt Q13907 (Q13907 whole entry, looked up): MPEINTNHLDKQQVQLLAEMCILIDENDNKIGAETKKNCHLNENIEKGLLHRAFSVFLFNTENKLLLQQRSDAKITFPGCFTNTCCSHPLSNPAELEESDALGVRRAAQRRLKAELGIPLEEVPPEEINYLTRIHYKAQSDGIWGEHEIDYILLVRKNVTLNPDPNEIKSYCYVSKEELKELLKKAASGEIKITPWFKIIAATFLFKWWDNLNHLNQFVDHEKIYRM
inactive: erlotinib 0.004 | [2] 0.03 | [3] -0.012 | [4] -0.033 | [5] -0.004 | [6] -0.038 | [7] 0.034 | [8] -0.02 | [9] 0.002 | IRAK-1-4 Inhibitor I 0.052 | ibrutinib 0.034 | [10] -0.01 | ralimetinib -0.04 | [11] 0.1 | [12] 0.077 | [13] -0.002 | pinometostat -0.012 | [14] 0.04 | [15] -0.099
active: [1] -0.313

GTF3C4 (UniProt Q9UKN8)
Chain of UniProt Q9UKN8 (Q9UKN8 whole entry, looked up): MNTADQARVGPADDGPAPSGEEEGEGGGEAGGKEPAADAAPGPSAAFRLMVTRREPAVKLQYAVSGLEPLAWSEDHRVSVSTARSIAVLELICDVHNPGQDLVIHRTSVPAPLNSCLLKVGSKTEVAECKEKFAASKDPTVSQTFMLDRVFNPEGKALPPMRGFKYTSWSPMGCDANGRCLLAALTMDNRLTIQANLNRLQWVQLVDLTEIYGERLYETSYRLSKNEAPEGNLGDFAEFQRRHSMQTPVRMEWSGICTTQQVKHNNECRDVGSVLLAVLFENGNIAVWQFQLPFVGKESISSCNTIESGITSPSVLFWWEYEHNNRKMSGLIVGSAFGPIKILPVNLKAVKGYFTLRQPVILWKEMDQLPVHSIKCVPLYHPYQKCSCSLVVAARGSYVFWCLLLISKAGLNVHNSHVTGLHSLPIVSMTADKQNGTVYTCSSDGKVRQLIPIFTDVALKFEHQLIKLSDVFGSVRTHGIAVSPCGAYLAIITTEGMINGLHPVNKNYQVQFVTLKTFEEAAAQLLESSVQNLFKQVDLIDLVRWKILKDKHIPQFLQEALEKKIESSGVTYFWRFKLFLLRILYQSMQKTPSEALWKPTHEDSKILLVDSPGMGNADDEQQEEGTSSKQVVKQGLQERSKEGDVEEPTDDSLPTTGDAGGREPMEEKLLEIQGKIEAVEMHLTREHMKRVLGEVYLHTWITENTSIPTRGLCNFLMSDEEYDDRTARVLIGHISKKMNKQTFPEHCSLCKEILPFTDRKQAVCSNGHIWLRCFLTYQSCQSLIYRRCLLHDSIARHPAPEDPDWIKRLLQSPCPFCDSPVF
inactive: erlotinib -0.016 | [1] 0.065 | [2] 0.026 | [3] 0.003 | [4] 0.025 | [5] -0.005 | [6] 0.003 | [7] -0.022 | [8] -0.026 | [9] 0.027 | IRAK-1-4 Inhibitor I -0.002 | ibrutinib 0.032 | [10] -0.051 | ralimetinib -0.045 | [11] 0.035 | [12] 0.038 | [13] 0.035 | pinometostat 0 | [14] -0.047 | [15] -0.041

GATD1 (UniProt Q8NB37)
inactive: erlotinib 0.028 | [1] -0.006 | [2] 0.111 | [3] -0.012 | [4] 0.057 | [5] 0.007 | [6] -0.01 | [7] 0.047 | [8] -0.006 | [9] 0.098 | IRAK-1-4 Inhibitor I -0.069 | ibrutinib 0.106 | [10] -0.099 | ralimetinib -0.026 | [11] 0.01 | [12] 0.026 | [13] 0.104 | pinometostat 0.141 | [14] 0.032 | [15] 0

FUT8 (UniProt Q9BYC5)
inactive: erlotinib -0.036 | [1] 0.019 | [2] -0.07 | [3] -0.12 | [4] -0.145 | [5] -0.055 | [6] -0.004 | [7] -0.038 | [8] 0.045 | [9] -0.038 | IRAK-1-4 Inhibitor I -0.02 | ibrutinib 0.064 | [10] -0.098 | ralimetinib -0.087 | [11] 0.019 | [12] -0.133 | [13] 0.053 | pinometostat 0.065 | [14] 0.105 | [15] 0.077

HBQ1 (UniProt P09105)
Chain of UniProt P09105 (P09105 whole entry, looked up): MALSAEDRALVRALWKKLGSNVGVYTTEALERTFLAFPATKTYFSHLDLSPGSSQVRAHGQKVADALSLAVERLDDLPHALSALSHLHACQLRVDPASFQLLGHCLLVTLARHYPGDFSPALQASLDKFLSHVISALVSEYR
active: [2] 0.33
inactive: erlotinib -0.007 | [1] -0.021 | [3] 0.03 | [4] 0.059 | [5] 0.011 | [6] 0.051 | [7] -0.021 | [8] -0.093 | [9] 0.026 | IRAK-1-4 Inhibitor I 0.003 | ibrutinib 0.016 | [10] 0.01 | ralimetinib -0.034 | [11] -0.078 | [12] 0.095 | [13] -0.102 | pinometostat 0.004 | [14] 0.027 | [15] 0.147

HNRNPUL2 (UniProt Q1KMD3)
Chain of UniProt Q1KMD3 (Q1KMD3 whole entry, looked up): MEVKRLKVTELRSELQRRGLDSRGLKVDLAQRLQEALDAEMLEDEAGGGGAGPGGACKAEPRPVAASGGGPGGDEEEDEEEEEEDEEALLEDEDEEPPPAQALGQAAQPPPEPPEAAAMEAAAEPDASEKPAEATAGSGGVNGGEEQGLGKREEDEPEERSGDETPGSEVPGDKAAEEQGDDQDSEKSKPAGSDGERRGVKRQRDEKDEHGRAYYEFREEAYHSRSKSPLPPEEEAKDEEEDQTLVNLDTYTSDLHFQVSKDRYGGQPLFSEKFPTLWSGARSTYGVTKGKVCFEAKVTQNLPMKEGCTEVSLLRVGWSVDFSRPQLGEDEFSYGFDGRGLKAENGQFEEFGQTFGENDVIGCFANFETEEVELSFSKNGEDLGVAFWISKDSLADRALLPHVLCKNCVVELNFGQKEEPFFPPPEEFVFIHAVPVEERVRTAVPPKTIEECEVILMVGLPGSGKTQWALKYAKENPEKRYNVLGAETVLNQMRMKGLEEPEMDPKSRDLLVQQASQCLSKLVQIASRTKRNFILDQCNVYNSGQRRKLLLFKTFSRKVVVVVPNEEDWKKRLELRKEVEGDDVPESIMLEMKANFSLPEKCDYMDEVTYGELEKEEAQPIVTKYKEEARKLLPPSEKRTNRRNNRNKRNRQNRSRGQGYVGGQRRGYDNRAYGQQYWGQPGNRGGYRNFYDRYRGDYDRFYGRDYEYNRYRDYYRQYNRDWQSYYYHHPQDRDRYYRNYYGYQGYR
inactive: erlotinib -0.054 | [1] -0.08 | [2] -0.138 | [3] -0.015 | [4] -0.057 | [5] 0.012 | [6] -0.056 | [7] -0.014 | [8] 0.011 | [9] -0.102 | IRAK-1-4 Inhibitor I -0.033 | ibrutinib -0.022 | [10] -0.014 | ralimetinib -0.033 | [11] 0.024 | [12] 0.117 | [13] 0.054 | pinometostat 0.107 | [14] -0.009 | [15] 0.023

GNPAT (UniProt O15228)
inactive: erlotinib 0.067 | [1] 0.112 | [2] 0.075 | [3] -0.001 | [4] 0.073 | [5] 0.03 | [6] 0.057 | [7] 0.019 | [8] -0.003 | [9] 0.058 | IRAK-1-4 Inhibitor I 0.026 | ibrutinib -0.007 | [10] -0.017 | ralimetinib 0.02 | [11] -0.053 | [12] -0.018 | [13] -0.014 | pinometostat -0.018 | [14] 0.004 | [15] 0.024

IFRD1 (UniProt O00458)
active: [15] -1.05
inactive: erlotinib 0.226 | [1] -0.021 | [2] -0.124 | [3] -0.008 | [4] 0.134 | [5] 0.199 | [6] -0.013 | [7] 0.068 | [8] 0.042 | [9] -0.04 | IRAK-1-4 Inhibitor I 0.033 | ibrutinib 0.058 | [10] 0.203 | ralimetinib -0.014 | [11] -0.002 | [12] -0.035 | [13] 0.168 | pinometostat -0.029 | [14] -0.095

GID4 (UniProt Q8IVV7)
inactive: erlotinib -0.033 | [1] 0.017 | [2] 0.005 | [3] 0.028 | [4] -0.046 | [5] 0.003 | [6] -0.072 | [7] -0.018 | [8] 0.042 | [9] -0.005 | ibrutinib 0.035 | [10] 0.025 | ralimetinib -0.019 | [11] 0.016 | [12] 0.028 | [13] 0.027 | [14] 0.023 | [15] -0.071

IFT80 isoform 3 (UniProt Q9P2H3)
Chain of UniProt Q9P2H3 (Q9P2H3 whole entry, looked up): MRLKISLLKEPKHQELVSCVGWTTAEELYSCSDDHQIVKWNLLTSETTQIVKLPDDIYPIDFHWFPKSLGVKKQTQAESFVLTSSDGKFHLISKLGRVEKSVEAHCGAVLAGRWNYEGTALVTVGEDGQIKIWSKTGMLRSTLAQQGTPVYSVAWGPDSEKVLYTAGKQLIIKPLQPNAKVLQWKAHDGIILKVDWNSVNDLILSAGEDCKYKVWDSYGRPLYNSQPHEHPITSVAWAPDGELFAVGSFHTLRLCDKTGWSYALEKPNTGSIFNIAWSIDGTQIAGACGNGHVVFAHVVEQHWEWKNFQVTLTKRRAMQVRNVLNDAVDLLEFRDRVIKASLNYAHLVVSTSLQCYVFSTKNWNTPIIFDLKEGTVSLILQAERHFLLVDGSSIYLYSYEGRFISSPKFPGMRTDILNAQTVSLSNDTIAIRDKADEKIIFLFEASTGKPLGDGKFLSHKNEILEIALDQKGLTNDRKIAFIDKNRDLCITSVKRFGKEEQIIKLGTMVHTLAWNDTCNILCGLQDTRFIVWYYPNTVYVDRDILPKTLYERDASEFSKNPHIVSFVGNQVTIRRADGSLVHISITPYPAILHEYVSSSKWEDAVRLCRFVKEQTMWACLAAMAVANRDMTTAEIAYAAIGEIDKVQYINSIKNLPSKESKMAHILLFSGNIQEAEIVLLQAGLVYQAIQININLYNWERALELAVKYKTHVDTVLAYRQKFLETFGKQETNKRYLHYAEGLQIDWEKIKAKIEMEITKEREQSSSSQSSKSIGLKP
inactive: erlotinib 0.04 | [1] 0.071 | [2] -0.04 | [3] 0.013 | [4] 0.042 | [5] -0.011 | [6] -0.066 | [7] -0.229 | [8] -0.013 | [9] 0.042 | IRAK-1-4 Inhibitor I 0.03 | ibrutinib 0.099 | [10] -0.073 | ralimetinib -0.02 | [11] -0.118 | [12] -0.113 | [13] 0.072 | pinometostat 0.049 | [14] -0.085 | [15] 0.073

FHOD1 (UniProt Q9Y613)
Chain of UniProt Q9Y613 (Q9Y613 whole entry, looked up): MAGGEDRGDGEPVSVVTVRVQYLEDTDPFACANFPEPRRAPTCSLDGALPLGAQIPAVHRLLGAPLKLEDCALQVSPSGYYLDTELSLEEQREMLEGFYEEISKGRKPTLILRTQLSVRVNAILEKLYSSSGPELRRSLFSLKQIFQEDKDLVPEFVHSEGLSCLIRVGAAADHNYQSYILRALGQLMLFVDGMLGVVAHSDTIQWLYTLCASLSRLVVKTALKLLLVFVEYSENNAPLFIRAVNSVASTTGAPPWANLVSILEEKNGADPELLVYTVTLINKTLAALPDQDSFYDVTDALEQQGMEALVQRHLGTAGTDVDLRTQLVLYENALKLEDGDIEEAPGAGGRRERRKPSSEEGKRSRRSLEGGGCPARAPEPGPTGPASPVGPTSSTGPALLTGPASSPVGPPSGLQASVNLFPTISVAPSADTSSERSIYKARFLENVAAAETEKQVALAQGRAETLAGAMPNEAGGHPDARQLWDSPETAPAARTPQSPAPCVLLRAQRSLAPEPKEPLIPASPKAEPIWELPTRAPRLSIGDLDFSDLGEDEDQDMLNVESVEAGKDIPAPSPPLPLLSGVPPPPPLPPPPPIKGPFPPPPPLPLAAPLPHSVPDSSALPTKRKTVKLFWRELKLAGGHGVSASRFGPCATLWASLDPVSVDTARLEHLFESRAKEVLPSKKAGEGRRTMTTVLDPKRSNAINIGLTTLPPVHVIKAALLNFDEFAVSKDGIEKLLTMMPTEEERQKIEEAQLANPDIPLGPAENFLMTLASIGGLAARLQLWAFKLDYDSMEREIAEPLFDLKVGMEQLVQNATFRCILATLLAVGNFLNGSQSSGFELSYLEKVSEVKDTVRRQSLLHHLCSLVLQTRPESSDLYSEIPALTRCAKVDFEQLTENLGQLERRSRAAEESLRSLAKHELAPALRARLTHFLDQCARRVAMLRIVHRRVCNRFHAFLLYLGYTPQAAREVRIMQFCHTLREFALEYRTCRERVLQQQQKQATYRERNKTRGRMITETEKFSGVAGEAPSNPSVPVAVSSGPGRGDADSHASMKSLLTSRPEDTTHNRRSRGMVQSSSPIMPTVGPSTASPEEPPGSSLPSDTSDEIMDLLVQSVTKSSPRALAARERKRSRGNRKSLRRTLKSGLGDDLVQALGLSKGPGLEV
inactive: erlotinib -0.002 | [1] -0.259 | [2] -0.337 | [3] -0.059 | [4] 0.059 | [5] 0.146 | [6] -0.034 | [7] -0.007 | IRAK-1-4 Inhibitor I -0.053 | ibrutinib 0.011 | [10] 0.042 | ralimetinib 0.193 | [11] 0.035 | [12] -0.197 | [13] 0.148 | pinometostat 0.458 | [14] 0.07

GPD1 (UniProt P21695)
inactive: erlotinib 0.55 | [1] -0.084 | [2] -0.075 | [3] -0.305 | [4] 0.129 | [5] -0.149 | [6] -0.003 | [7] -0.047 | [8] -0.043 | [9] 0.032 | ibrutinib 0.059 | [10] -0.066 | ralimetinib -0.141 | [11] 0.079 | [12] 0.268 | [13] -0.051 | [14] 0.096 | [15] 0.009
